# Screens as filed in PubChem BioAssay.
# Sfp inh: qHTS Assay for Inhibitors of Bacillus subtilis Sfp phosphopantetheinyl transferase (PPTase); 4'-phosphopantetheinyl transferase ffp (Bacillus subtilis), Q9F4F7; Biochemical Sfp PPTase activity, qHTS; Potency, µM, without a hit: largest response in the series, negative = inhibition, hits mostly inhibitors; 3.5% of 310,000 active; AID 1490, 2009;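 also: the enzyme is Sfp with the accession as filed and its product quenches rhodamine fluorescence; 0% = enzyme reaction without inhibitor and -100% = no enzyme wells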
#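 Reaction rates are the 30-min fluorescence difference (ex 525, em 598 nm) in wells containing 15 nM Sfp, 5 uM rhodamine-CoA and 12.5 uM BHQ-2-YbbR at pH 7.6 with 10 mM MgCl2.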
# HP1b chromo inh: HTS for Inhibitors of HP1-beta Chromodomain Interactions with Methylated Histone Tails; Chromobox protein homolog 1 (Homo sapiens), P83916; AlphaScreen HP1-beta / biotin-H3K9me3 peptide binding; Potency, µM (titrated, usually from 114 µM), inactives show at the highest dose activity change, negative = inhibition, hits mostly inhibitors; 0.56% of 390,000 active; AID 540317, 2011; also: nearly all actives have a fitted effect of over 70% in size
#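 Compound inhibition of the preformed complex between 50 nM HP1-beta and 50 nM biotinylated H3K9me3 peptide was read by AlphaScreen. Buffer was PBS pH 7.4 with 0.01% Tween-20. Incubations ran 30 min at room temperature, with 10 ug/mL donor/acceptor beads.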
# BAZ2B inh: qHTS Assay for Inhibitors of BAZ2B | Bromodomain adjacent to zinc finger domain protein 2B (Homo sapiens), Q9UIF8 | AlphaScreen BAZ2B-H3K14Ac peptide displacement | Potency, µM (doses to about 114 µM), without a hit: at the highest dose activity change, negative = inhibition, actives largely listed as inhibitors | 4.4% of 360,000 active | AID 504333, 2011; also: % is scaled to controls: 0 for no effect and ±100 for the full control effect; nearly all actives have a fitted effect of over 60% in size
#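 AlphaScreen luminescence quantifies BAZ2B engagement of H3K14Ac peptide; the protein and biotinylated peptide are both at 50 nM final, buffer PBS pH 7.4 with 0.01% Tween-20, all steps at room temperature.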
# G9a inh: qHTS Assay for Inhibitors of Histone Lysine Methyltransferase G9a; Histone-lysine N-methyltransferase EHMT2 (Homo sapiens), Q96KQ7; G9a H3K9 monomethylation, AlphaScreen, 2 h; Potency, µM (top dose mostly 102 µM), without a hit: top-dose activity, negative = inhibition, usual class: inhibitors; 8.8% of 350,000 active; also: % is scaled to controls: 0 for no effect and ±100 for the full control effect; nearly all actives have a fitted effect of over 75% in size
#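 G9a (20 nM) was preincubated 15 min with compound, then reacted 2 h at room temperature with 500 nM biotin-H3K9 peptide and 20 µM SAM. Monomethyl-H3K9 detected by AlphaScreen using anti-H3K9me1 antibody.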
# JMJD2A Tudor inh: qHTS Assay for Inhibitors of JMJD2A-Tudor Domain. Lysine-specific demethylase 4A (Homo sapiens), O75164. AlphaScreen JMJD2A-Tudor / H3K4me3 peptide binding. Potency, µM (titrated, usually from 114 µM), for the others: at the top dose activity change, negative = inhibition, actives largely listed as inhibitors. 4.4% of 390,000 active. AID 504339, 2011; also: % is scaled to controls: 0 for no effect and ±100 for the full control effect; nearly all actives have a fitted effect of over 50% in size
# Target sequence (O75164 whole entry, looked up, the tested form may be a part): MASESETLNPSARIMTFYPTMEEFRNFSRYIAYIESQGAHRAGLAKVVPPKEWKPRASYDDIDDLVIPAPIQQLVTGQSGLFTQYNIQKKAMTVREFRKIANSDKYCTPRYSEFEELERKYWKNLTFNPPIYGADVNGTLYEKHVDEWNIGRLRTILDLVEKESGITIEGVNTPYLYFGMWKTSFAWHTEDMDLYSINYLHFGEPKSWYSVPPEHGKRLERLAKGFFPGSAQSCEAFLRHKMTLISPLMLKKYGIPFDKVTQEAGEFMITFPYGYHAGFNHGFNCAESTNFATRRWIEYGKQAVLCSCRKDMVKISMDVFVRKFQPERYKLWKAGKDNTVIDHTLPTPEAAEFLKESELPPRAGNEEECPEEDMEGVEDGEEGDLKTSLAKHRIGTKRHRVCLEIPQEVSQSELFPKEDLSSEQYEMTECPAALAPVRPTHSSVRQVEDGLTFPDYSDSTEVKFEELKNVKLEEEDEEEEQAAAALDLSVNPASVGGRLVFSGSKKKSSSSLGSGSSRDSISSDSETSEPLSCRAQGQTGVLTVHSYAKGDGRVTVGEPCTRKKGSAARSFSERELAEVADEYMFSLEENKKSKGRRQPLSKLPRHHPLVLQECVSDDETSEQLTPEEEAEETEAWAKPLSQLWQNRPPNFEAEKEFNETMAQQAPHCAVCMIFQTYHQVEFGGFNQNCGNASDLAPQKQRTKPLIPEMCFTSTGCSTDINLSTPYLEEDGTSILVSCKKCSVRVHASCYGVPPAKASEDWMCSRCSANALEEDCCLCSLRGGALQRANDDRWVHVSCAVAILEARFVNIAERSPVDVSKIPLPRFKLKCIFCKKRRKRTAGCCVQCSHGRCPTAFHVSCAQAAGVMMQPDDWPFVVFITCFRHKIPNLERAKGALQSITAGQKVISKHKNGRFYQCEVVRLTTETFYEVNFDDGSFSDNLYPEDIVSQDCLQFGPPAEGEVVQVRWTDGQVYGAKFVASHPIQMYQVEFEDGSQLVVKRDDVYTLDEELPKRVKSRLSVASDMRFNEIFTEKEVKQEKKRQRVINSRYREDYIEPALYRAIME
# The depositor's hits bear a star; ? = inconclusive; nt = no result given; ! = a repeat was not active; [ ] = another dose, or the depositor's remark. This is a sample that favours compounds with a hit; in the whole collection about 12% have one here. Calls follow the shape of the dose curve; as a rule, active = well fitted curve in the direction sought with a large enough effect; inconclusive = small, poorly fitted or top-dose-only effect, or another doubt; inactive = no such curve, though single readings can be large; an effect the other way counts as inactive or inconclusive. Potency is read from the fitted curve at half-maximal effect.
SMILES,Sfp inh,HP1b chromo inh,BAZ2B inh,G9a inh,JMJD2A Tudor inh
Brc1ccc(/C=N/Nc2nc3ccccc3o2)cc1,-2.0%,44.5%,-27.3%,28.2µM*,-14.2%
Nc1ccc(OC(=O)Nc2ccc(O)cc2)cc1,-12.0%,-2.6%,-8.1%,?,?
COc1cc2sc(-c3ccccc3OC)c(-c3ccc(OCCN4CCOCC4)cc3)c2cc1OC,nt,?,nt,nt,31.6µM*
COCc1c(C(=O)N(C)Cc2ccccc2N2CCCC2)oc2ccccc12,nt,-30.5%,?,50.1µM*,44.7µM*
O=C(O)CCCC(=O)Nc1ccc(N2CCCC2)cc1,10.2%,40.9%,3.5%,39.8µM*,?
O=C(Nc1cccc(C(F)(F)F)c1)C1CCCN(S(=O)(=O)c2cccc3nsnc23)C1 (centres undefined),nt,16.2%,nt,-29.9%[59 µM],-6.0%
Cc1ccccc1NC(=O)C1CCN(C(=O)c2ccc(F)cc2)CC1,nt,11.8%,5.2%,3.5%[59 µM],-5.5%
CCc1ccc(S(=O)(=O)ON2C(=O)c3ccccc3C2=O)cc1,17.8µM*,35.5µM*,?,?,50.1µM*
Fc1ccc(/C=N/N2CCN(Cc3ccccc3)CC2)cc1,8.1%,?,44.7µM*,79.4µM*,?
CC(C)(C)NC(=O)NC(=O)CN1CCN(c2ccc(O)cc2)CC1,-92.9%,?,-27.0%,3.16µM*,22.4µM*
O=Cc1ccc(OC(=O)/C=C/c2ccccc2)cc1,-8.9%,16.9%,6.3%,4.1%,0.0%
N#CC1=C(N)Oc2cc(N)ccc2C1c1cccc(F)c1 (centres undefined),-5.8%,11.5%,-9.8%,nt,-19.9%
COc1ccc(N2CCN(C(=O)c3cc(-c4ccc(F)cc4)[nH]c3C)CC2)cc1,10.7%,?,44.7µM*,44.7µM*,44.7µM*
C=C(C(C)=O)C(O)/C=C/c1ccco1 (centres undefined),-20.7%,nt,nt,nt,nt
COc1ccc(NC(c2ccc(F)cc2)c2nnc(-c3ccccc3Cl)o2)cc1Cl (centres undefined),nt,2.5%,?,?,-30.5%
O=C(O)C1CCC[C@@H]2[C@@H]3CC(CN12)[C@@H]1CCCCN1C3 (some centres undefined),7.1%,nt,nt,nt,nt
CC(C)C[C@@H](CC(=O)N[C@H](CC(=O)N[C@@H]1CCNC[C@H]1C(=O)N[C@H](CC(=O)N[C@@H](CCC(=O)O)CC(=O)O)Cc1ccccc1)C(C)C)NC(=O)[C@@H]1CNCC[C@H]1N,-23.8%,nt,nt,nt,nt
N#CCCn1c(=O)c(-c2ccc(F)cc2)nc2cnc(OCc3ccccc3)nc21,12.6%,nt,nt,2.7%[0.501 µM],nt
COc1cc(S(=O)(=O)N2CCCCCC2)ccc1-n1cnnn1,44.7µM*,17.0%,?,?,-26.7%
CC(=O)NC(=S)Nc1sc2c(c1C#N)CCCCC2,50.1µM*,-11.9%,3.7%,44.7µM*,-24.4%
O=C(CSc1nc2ccccc2c(=O)n1-c1ccccc1)NCc1ccc2c(c1)OCO2,-2.9%,10.5%,10.2%,2.0%[12.7 µM],-5.2%
COc1cc(-c2ccc(Nc3ccccc3C(=O)O)c(OC)c2)ccc1Nc1ccccc1C(=O)O,50.1µM*,35.5µM*,5.62µM*,0.794µM*,?
O=C(NCc1cccnc1)C(=O)NCC(c1cccnc1)N1CCN(c2ccccc2F)CC1 (centres undefined),nt,5.0%,?,-26.4%[59 µM],-17.1%
FC(F)(F)c1cccc(N2CCN(Cc3ccoc3)CC2)c1,?,?,50.1µM*,?,3.55µM*
Nc1c(C(=O)NCc2ccco2)sc2nc3c(cc12)C(=O)CCC3,-17.9%,-2.5%,?,?,56.2µM*
SMILES,Sfp inh,HP1b chromo inh,BAZ2B inh,G9a inh,JMJD2A Tudor inh
CN1Cc2c(N3CCOCC3)nc3sc(C(=O)c4ccc(Br)cc4)c(N)c3c2CC1(C)C,44.7µM*,?,35.5µM*,44.7µM*,44.7µM*
N[C@H](C(=O)O)c1cc(O)cc(O)c1,44.7µM*!,nt,nt,32.6%[59 µM],nt
COCCCN1C(=O)C(=O)/C(=C(/O)c2ccccc2)C1c1ccc(N(C)C)cc1 (centres undefined),-3.1%,7.2%,?,44.7µM*,?
CCOC(=O)C1=CN(CC)CCC1=O,nt,33.4%,nt,nt,-2.7%
CC(=O)OCCN1C(=O)c2c(C)nc3ccc(S(=O)(=O)N4CCOCC4)cc3c2C1=O,-0.9%,nt,nt,nt,nt
CCN(CC)S(=O)(=O)c1ccc(N2CCCC2)c(NS(=O)(=O)c2ccccc2)c1,-8.6%,32.9%,9.7%,3.2%[59 µM],-24.8%
O=C1CC(c2ccccc2)Sc2ccccc2N1 (centres undefined),-7.7%,38.4%,-2.2%,44.7µM*,-4.2%
CC(O)CNc1ncnc2nc[nH]c12 (centres undefined),17.4%,41.3%,4.7%,11.0%[2.33 µM],-6.2%
O=C(N[C@@H](Cc1ccccc1)C(=O)CCl)OCc1ccccc1,nt,54.8%,4.1%,15µM*,-9.0%
CN1c2cccc3cccc(c23)N(C)C1c1cccs1,-12.4%,?,?,15.8µM*,-25.0%
O=C(CSc1c2c(nc3ccccc13)CCCC2)NCc1ccco1,-26.3%,39.2%,-13.7%,?,-4.1%
CCC(C)NC(=O)c1c2c(nc3ccccc13)C(=O)N(C1CCCCC1)C2 (centres undefined),nt,23.1%,-1.2%,10.3%[59 µM],-0.7%
COc1ccc(CN2CCN(C(C)C(=O)NC(C)c3ccc(F)cc3)CC2)cc1F (centres undefined),-3.7%,22.5%,-3.7%,-1.9%,-7.4%
CCN(CC)c1nc2c(S(=O)(=O)c3ccc(C)cc3)nnn2c2ccsc12,nt,11.1%,-27.0%,-31.4%[59 µM],-15.4%
COc1ccc(-c2nc3cnc(OC)nc3n(-c3ccc(OC)cc3)c2=O)cc1,-0.1%,nt,nt,-4.5%[0.501 µM],nt
O=C1/C(=C\c2ccc(Cl)c(Cl)c2)CN(C(=O)CCN2CCOCC2)C/C1=C/c1ccc(Cl)c(Cl)c1,nt,-32.6%,nt,nt,35.5µM*
Cc1ccc(NCc2ccccc2OCc2ccccc2F)cc1,-3.0%,-24.9%,?,?,?
